Experimental data reported in PubChem BioAssay (Tox21).
Records with an inconclusive call do not appear. Calls of active or inactive are those of the source. Unless noted, the call rests on the fitted dose curve; in most records, active means well fitted curve in the direction sought with a large enough effect in the repeat runs; inconclusive means weak or mixed curves; inactive means no such curve, though single readings can be large; an effect the other way counts as inactive or inconclusive.

Experiments:
[1] = biological target: Aryl hydrocarbon receptor (Homo sapiens) (UniProt P35869); assay: qHTS assay to identify small molecule that activate the aryl hydrocarbon receptor (AhR) signaling pathway (AID 743085);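 further: HG2L7.5c1 human HepG2 liver cells with stably integrated DRE-driven firefly reporter; series mostly up to about 70 µM; nearly all actives have a fitted effect of over 15% in size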
Method in brief: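 Luminescence (ONE-Glo) from a dioxin-responsive-element luciferase reporter in HG2L7.5c1 HepG2 cells after 24 hr compound exposure at 37C; viability measured by CellTiter-Fluor fluorescence beforehand.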

[2] = qHTS assay to identify small molecule that activate the aryl hydrocarbon receptor (AhR) signaling pathway - cell viability counter screen (AID 743086); further: nearly all actives have a fitted effect of over 45% in size; further: potency means the concentration at half of the fitted maximal effect
Method in brief: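 HepG2-AhR-luc (HG2L7.5c1) cells, 4000/well, treated 24 h at 37 C with compound; viability measured as CellTiter-Fluor fluorescence after 30 min in the same wells as the luciferase read.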

[3] = qHTS assay to identify small molecule antagonists of the peroxisome proliferator-activated receptor gamma (PPARg) signaling pathway - cell viability counter screen (AID 743194); further: nearly all actives have a fitted effect of over 55% in size; further: potency means the concentration at half of the fitted maximal effect
Method in brief: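 Cytotoxicity counter screen in PPARg-bla HEK293H cells, same wells as reporter assay. Compounds plus 50 nM rosiglitazone (final) for 17 h at 37 C, then viability read by CellTiter-Glo luminescence.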

[4] = qHTS assay for small molecule agonists of the antioxidant response element (ARE) signaling pathway - cell viability counter screen (AID 743203; calls by dose curve; further: nearly all actives have a fitted effect of over 55% in size; further: potency means the concentration at half of the fitted maximal effect)
Method in brief: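 Measured in the same wells as the beta-lactamase ARE reporter, this read-out is CellTiter-Glo luminescence from HepG2 ARE-bla cells given compounds for 16 hrs.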

[5] = qHTS assay for small molecule activators of the heat shock response signaling pathway - cell viability counter screen (AID 743209); further: nearly all actives have a fitted effect of over 50% in size; further: potency means the concentration at half of the fitted maximal effect
Method in brief: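 Same-well multiplex: after 2.5 h room-temperature incubation with LiveBLAzer B/G substrate and fluorescence reading, CellTiter-Glo reagent was added to HSE-bla HeLa cells that had received compound for 5 h at 37 C; luminescence read after 30 min.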

[6] = qHTS assay for small molecule activators of the heat shock response signaling pathway (AID 743210; active means well fitted activation curve with a large enough effect in the signal ratio in the repeat runs, with a control signal flat, not every such curve was filed as active; the % refers to the signal ratio;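 further: HeLa cells with beta-lactamase reporter driven by heat shock elements; series mostly up to about 63 µM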)
Method in brief: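 Beta-lactamase reporter read-out: FRET substrate fluorescence after 2.5 h at RT, following 5 h compound treatment at 37 C of HeLa cells carrying HSE-driven bla reporter; quantitative HTS format.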

[7] = qHTS assay to identify small molecule antagonists of the peroxisome proliferator-activated receptor delta (PPARd) signaling pathway - cell viability counter screen (AID 743213); further: nearly all actives have a fitted effect of over 50% in size; further: potency means the concentration at half of the fitted maximal effect
Method in brief: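 Luminescence from CellTiter-Glo, added after the bla read and incubated 30 min at room temperature, gives viability of HEK293H PPARd-bla cells exposed to compounds for 17 h at 37 C with 300 nM L165041.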

[8] = qHTS assay to identify small molecule agonists of the farnesoid-X-receptor (FXR) signaling pathway - cell viability counter screen (AID 743218); further: nearly all actives have a fitted effect of over 45% in size; further: potency means the concentration at half of the fitted maximal effect
Method in brief: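 Readout: CellTiter-Glo luminescence, 30 min RT, multiplexed after the FXR-bla FRET reading. HEK 293T FXR-UAS-bla cells received compound 5 h post-plating and were incubated 16 h at 37 C.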

[9] = biological target: Bile acid receptor (Homo sapiens) (UniProt Q96RI1); assay: qHTS assay to identify small molecule agonists of the farnesoid-X-receptor (FXR) signaling pathway (AID 743220; active means well fitted activation curve with a large enough effect in the signal ratio in the repeat runs, not every such curve was filed as active; the % refers to the signal ratio)
Method in brief: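 FXR-UAS-bla HEK 293T cells carrying a UAS-driven beta-lactamase reporter were plated for 5 h at 37C/5% CO2, then exposed to DMSO-dissolved Tox21 10K compounds for 16 h at 37C. A LiveBLAzer B/G FRET substrate was loaded for 2 h at room temperature before fluorescence reading.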

[10] = qHTS assay to identify small molecule antagonists of the farnesoid-X-receptor (FXR) signaling pathway - cell viability counter screen (AID 743221; active means well fitted cell-killing curve with a large enough effect in the repeat runs, not every such curve was filed as active; further: nearly all actives have a fitted effect of over 50% in size; further: potency means the concentration at half of the fitted maximal effect)
Method in brief: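 Cytotoxicity counter screen run in the FXR-bla reporter wells: HEK 293T cells exposed to compound with 50 uM (final) chenodeoxycholic acid for 16 h, 37 C, then viability measured by CellTiter-Glo luminescence after 30 min, room temperature.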

[11] = qHTS assay to identify small molecule agonists of the vitamin D receptor (VDR) signaling pathway - cell viability counter screen (AID 743224); further: nearly all actives have a fitted effect of over 50% in size; further: potency means the concentration at half of the fitted maximal effect
Method in brief: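 In parallel with the bla FRET readout, cytotoxicity toward VDR-bla cells after 16 h compound exposure was assessed by CellTiter-Glo, with luminescence recorded after a 30 min room-temperature incubation.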

[12] = biological target: Peroxisome proliferator-activated receptor gamma (Homo sapiens) (UniProt P37231); assay: qHTS assay to identify small molecule agonists of the peroxisome proliferator-activated receptor gamma (PPARg) signaling pathway (AID 743094; active means well fitted activation curve with a large enough effect in the signal ratio in the repeat runs, not every such curve was filed as active; the % refers to the signal ratio)
Method in brief: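 Cell-based bla reporter, HEK293H background, PPARg-driven UAS. Pre-incubation 5 h, 37C, 5% CO2. Compound 17 h, 37C. Substrate 1 h RT; fluorescence.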

[13] = biological target: Peroxisome proliferator-activated receptor gamma (Homo sapiens) (UniProt P37231); assay: qHTS assay to identify small molecule antagonists of the peroxisome proliferator-activated receptor gamma (PPARg) signaling pathway (AID 743191; calls by dose curve; further: series mostly up to about 63 µM; nearly all actives have a fitted effect of over 30% in size)
Method in brief: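 GeneBLAzer PPARg UAS-bla HEK293H cells, 5 h post-plating, exposed to compounds 17 h at 37C. LiveBLAzer B/G FRET substrate added for 1 h at room temperature; beta-lactamase reporter read by fluorescence intensity.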

[14] = qHTS assay for small molecule agonists of the antioxidant response element (ARE) signaling pathway (AID 743202; active means well fitted activation curve with a large enough effect in the signal ratio in the repeat runs, not every such curve was filed as active; the % refers to the signal ratio)
Method in brief: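 HepG2 ARE-bla reporter line, 2,000 cells/well; 5 h preincubation 37 C/5% CO2; compound (DMSO) 16 h 37 C; B/G FRET substrate 2 h RT; fluorescence intensity.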

[15] = qHTS assay to identify small molecule agonists of the peroxisome proliferator-activated receptor delta (PPARd) signaling pathway - cell viability counter screen (AID 743211); further: nearly all actives have a fitted effect of over 55% in size
Method in brief: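 Viability was measured as CellTiter-Glo luminescence (30 min, room temperature) in the same wells as the beta-lactamase readout. GeneBLAzer PPARd UAS-bla HEK293H cells received compound after 5 h plating and were incubated 17 h at 37 C.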

[16] = biological target: Vitamin D3 receptor (Homo sapiens) (UniProt P11473); assay: qHTS assay to identify small molecule agonists of the vitamin D receptor (VDR) signaling pathway (AID 743222; calls by dose curve)
Method in brief: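 Following 4 h attachment at 37C, VDR-bla cells (2,000 per well) received DMSO-dissolved compounds or controls. After 16 h incubation, LiveBLAzer B/G FRET substrate was added and fluorescence read 2 h later at room temperature.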

[17] = biological target: Vitamin D3 receptor (Homo sapiens) (UniProt P11473); assay: qHTS assay to identify small molecule antagonists of the vitamin D receptor (VDR) signaling pathway (AID 743223; active means well fitted inhibition curve with a large enough effect in the signal ratio in the repeat runs, not every such curve was filed as active; the % refers to the signal ratio)
Method in brief: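 Antagonist mode: compound added to VDR-bla cells alongside agonist 1alpha,25-dihydroxyvitamin D3 (3 nM final), incubation 16 h at 37C. Read-out is LiveBLAzer FRET fluorescence, 2 h at room temperature.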

[18] = biological target: Peroxisome proliferator-activated receptor delta (Homo sapiens) (UniProt Q03181); assay: qHTS assay to identify small molecule antagonists of the peroxisome proliferator-activated receptor delta (PPARd) signaling pathway (AID 743215; active means well fitted inhibition curve with a large enough effect in the signal ratio in the repeat runs, not every such curve was filed as active; the % refers to the signal ratio;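 further: cells stimulated with agonist L165041 at 300 nM final during compound exposure; series mostly up to about 62 µM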)
Method in brief: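 Fluorescence from cleaved LiveBLAzer B/G FRET substrate (2 h, room temperature) reports PPARd-driven beta-lactamase in HEK293H UAS-bla cells. Cells had been treated 17 h at 37 C with compound plus 300 nM final L165041.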

[19] = biological target: Peroxisome proliferator-activated receptor delta (Homo sapiens) (UniProt Q03181); assay: qHTS assay to identify small molecule agonists of the peroxisome proliferator-activated receptor delta (PPARd) signaling pathway (AID 743212; calls by dose curve)
Method in brief: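 Read-out: beta-lactamase FRET fluorescence after 2 h room-temperature incubation with LiveBLAzer B/G substrate. Cells were HEK293H carrying a UAS-bla reporter for PPARd, treated at 37 C with DMSO-dissolved compounds.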

[20] = biological target: Bile acid receptor (Homo sapiens) (UniProt Q96RI1); assay: qHTS assay to identify small molecule antagonists of the farnesoid-X-receptor (FXR) signaling pathway (AID 743217; active means well fitted inhibition curve with a large enough effect in the signal ratio in the repeat runs, not every such curve was filed as active; the % refers to the signal ratio)
Method in brief: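 FRET fluorescence after 2 h room-temperature LiveBLAzer loading gives the readout. Prior step: FXR-bla HEK 293T cells, seeded and incubated 5 h, received test compounds plus 50 uM final CDCA for 16 h at 37 °C.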

Measured: Potency

Bile acid receptor (Homo sapiens), sequence (Q96RI1 whole entry, looked up): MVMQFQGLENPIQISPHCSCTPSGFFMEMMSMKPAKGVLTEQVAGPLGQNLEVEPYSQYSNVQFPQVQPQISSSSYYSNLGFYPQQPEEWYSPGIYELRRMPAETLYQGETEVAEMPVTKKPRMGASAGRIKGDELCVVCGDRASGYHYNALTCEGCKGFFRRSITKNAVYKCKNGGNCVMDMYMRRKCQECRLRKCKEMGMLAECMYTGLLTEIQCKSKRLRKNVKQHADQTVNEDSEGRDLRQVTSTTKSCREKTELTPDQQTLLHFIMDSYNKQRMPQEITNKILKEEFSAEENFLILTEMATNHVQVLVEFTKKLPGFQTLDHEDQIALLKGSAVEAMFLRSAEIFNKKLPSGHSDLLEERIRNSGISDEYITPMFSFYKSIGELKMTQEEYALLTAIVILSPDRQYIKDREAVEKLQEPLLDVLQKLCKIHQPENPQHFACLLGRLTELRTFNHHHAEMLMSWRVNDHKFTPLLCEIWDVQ
Peroxisome proliferator-activated receptor delta (Homo sapiens), sequence (Q03181 whole entry, looked up): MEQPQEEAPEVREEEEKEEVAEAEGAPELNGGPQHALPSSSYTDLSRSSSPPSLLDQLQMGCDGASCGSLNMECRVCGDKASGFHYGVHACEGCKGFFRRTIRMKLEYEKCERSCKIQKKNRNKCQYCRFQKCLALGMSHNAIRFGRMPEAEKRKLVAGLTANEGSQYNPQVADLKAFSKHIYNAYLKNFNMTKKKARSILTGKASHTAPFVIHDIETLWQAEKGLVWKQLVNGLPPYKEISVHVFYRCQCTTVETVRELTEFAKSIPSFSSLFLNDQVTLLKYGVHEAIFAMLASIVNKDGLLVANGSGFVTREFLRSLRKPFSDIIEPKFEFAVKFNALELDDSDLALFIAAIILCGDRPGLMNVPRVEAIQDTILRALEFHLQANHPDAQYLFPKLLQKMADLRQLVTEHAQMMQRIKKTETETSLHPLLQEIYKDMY
Peroxisome proliferator-activated receptor gamma (Homo sapiens), sequence (P37231 whole entry, looked up): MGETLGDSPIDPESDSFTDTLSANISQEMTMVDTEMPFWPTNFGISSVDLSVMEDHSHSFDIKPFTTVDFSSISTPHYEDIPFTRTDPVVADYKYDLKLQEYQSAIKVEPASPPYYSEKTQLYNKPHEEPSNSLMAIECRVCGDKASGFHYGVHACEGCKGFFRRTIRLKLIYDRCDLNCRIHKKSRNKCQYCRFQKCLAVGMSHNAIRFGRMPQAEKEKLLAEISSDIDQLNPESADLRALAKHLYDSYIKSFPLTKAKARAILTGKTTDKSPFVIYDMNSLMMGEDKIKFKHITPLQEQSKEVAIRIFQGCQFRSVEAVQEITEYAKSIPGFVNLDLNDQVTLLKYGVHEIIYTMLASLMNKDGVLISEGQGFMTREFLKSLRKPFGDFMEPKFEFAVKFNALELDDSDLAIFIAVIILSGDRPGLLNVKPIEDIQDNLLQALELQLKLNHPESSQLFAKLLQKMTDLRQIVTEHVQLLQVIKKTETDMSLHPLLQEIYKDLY
Vitamin D3 receptor (Homo sapiens), sequence (P11473 whole entry, looked up): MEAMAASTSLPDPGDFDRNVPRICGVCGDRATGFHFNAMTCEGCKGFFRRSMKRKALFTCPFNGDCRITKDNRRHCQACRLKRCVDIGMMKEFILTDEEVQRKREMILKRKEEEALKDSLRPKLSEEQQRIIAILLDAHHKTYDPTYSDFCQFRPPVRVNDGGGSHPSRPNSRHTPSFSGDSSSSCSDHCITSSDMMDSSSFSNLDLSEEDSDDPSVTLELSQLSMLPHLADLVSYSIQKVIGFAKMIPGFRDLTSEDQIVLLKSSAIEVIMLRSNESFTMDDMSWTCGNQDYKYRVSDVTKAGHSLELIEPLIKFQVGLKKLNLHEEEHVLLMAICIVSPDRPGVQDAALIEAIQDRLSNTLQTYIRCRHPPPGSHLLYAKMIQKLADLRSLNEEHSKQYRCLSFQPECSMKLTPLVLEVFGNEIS
Aryl hydrocarbon receptor (Homo sapiens), sequence (P35869 whole entry, looked up): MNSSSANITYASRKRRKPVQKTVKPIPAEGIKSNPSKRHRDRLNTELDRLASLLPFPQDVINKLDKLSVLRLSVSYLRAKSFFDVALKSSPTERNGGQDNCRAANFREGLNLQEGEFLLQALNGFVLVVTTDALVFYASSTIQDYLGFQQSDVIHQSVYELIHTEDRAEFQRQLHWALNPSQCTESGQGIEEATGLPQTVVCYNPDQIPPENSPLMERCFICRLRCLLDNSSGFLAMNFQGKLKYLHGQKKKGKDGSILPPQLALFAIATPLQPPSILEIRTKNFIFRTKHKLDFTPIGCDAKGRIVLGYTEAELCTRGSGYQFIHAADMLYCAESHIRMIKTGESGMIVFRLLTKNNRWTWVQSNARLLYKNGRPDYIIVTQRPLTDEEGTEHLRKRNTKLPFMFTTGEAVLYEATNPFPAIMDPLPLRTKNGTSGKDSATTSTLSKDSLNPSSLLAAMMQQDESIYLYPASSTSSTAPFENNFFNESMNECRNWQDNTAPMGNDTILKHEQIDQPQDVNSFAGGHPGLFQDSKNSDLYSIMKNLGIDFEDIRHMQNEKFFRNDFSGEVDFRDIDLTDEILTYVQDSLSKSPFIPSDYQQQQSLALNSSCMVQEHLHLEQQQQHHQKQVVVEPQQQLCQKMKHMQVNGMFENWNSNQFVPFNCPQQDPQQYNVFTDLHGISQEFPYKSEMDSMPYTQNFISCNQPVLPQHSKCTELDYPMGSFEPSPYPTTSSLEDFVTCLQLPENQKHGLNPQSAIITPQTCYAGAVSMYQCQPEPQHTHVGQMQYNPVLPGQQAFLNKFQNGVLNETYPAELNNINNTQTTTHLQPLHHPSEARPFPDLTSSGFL

O[C@@H](CNC[C@H](O)[C@H]1CCc2cc(F)ccc2O1)[C@@H]1CCc2cc(F)ccc2O1
active: [2] 26.6 µM | [3] 29.8 µM | [4] 21.1 µM | [7] 23.7 µM | [8] 13.3 µM | [10] 29.8 µM | [11] 21.1 µM
inactive: [1] | [5] | [6] | [9]

CCCCCCOC(=O)CCCCC
inactive: [2] | [12] | [13] | [3] | [14] | [4] | [5] | [6] | [15] | [7] | [8] | [10] | [16] | [17] | [11]

CN(C)CC/C=C1\c2ccccc2Sc2ccc(Cl)cc21
inactive: [1] | [5] | [6] | [18] | [16] | [17]
active: [8] 23.7 µM

CC(=O)NNC(C)=O
inactive: [1] | [2] | [3] | [14] | [4] | [15] | [19] | [7] | [18] | [20] | [8] | [9] | [10] | [16] | [17] | [11]

CC(C)(O)c1coc(S(=O)(=O)NC(=O)Nc2c3c(cc4c2CCC4)CCC3)c1
inactive: [2] | [12] | [13] | [3] | [14] | [4] | [5] | [6] | [15] | [7] | [20] | [8] | [9] | [10] | [16] | [17] | [11]

O=C(O)CNC(=O)c1ccccc1I
inactive: [1] | [13] | [3] | [14] | [4] | [5] | [6] | [15] | [19] | [7] | [18] | [20] | [8] | [10] | [16] | [11]

CC(C)C(=O)OCCOc1ccccc1
inactive: [2] | [12] | [13] | [3] | [14] | [4] | [5] | [6] | [15] | [19] | [18] | [10] | [16] | [17] | [11]

C1CCCCC1
inactive: [2] | [12] | [13] | [3] | [14] | [4] | [5] | [6] | [15] | [19] | [7] | [18] | [20] | [8] | [9] | [10] | [11]

Cc1cccc(C)c1NC(=O)c1cc(S(N)(=O)=O)c(Cl)cc1O
inactive: [2] | [12] | [13] | [3] | [14] | [4] | [5] | [6] | [15] | [19] | [18] | [20] | [8] | [9] | [10] | [16] | [17] | [11]

Nc1c(Cl)cc(Cl)cc1[N+](=O)[O-]
inactive: [1] | [2] | [3] | [4] | [5] | [15] | [19] | [7] | [8] | [10] | [16] | [11]

CCN(CC)CCNC(=O)c1cc(Cl)c(N)cc1OC
inactive: [1] | [2] | [3] | [14] | [4] | [6] | [15] | [7] | [20] | [8] | [9] | [10] | [16] | [17] | [11]

CC/C=C\C/C=C\C/C=C\CCCCCCCC(=O)OCC
inactive: [1] | [2] | [3] | [4] | [5] | [15] | [19] | [7] | [18] | [20] | [8] | [9] | [10] | [16]

CN1CCCN(C(c2ccccc2)c2ccc(Cl)cc2)CC1 (stereo not drawn)
inactive: [1] | [5] | [6] | [9]
active: [8] 29.8 µM | [10] 26.6 µM

O=C(NS(=O)(=O)/C=C/c1ccccc1)c1ccc(F)cc1Cl
inactive: [1] | [2] | [3] | [4] | [5] | [6] | [15] | [19] | [7] | [18] | [8] | [11]

CC(CN(CCN(CC(C)OCCO)CC(C)OCCO)CC(C)OCCO)OCCO (stereo not drawn)
inactive: [2] | [12] | [6] | [15] | [19] | [18] | [8] | [16] | [17] | [11]
active: [3] 37.5 µM | [4] 33.1 µM

CN=C(N)NC(=O)Nc1c(C)cccc1C
inactive: [2] | [12] | [13] | [3] | [14] | [4] | [6] | [19] | [18] | [8] | [10] | [16] | [17] | [11]

C/C(C=O)=C\c1ccccc1
inactive: [2] | [12] | [13] | [3] | [4] | [6] | [15] | [19] | [18] | [8] | [16] | [17] | [11]

CC(C)CC(O)CC(C)C
inactive: [2] | [12] | [3] | [4] | [5] | [6] | [15] | [7] | [8] | [10] | [16] | [17] | [11]

CC1CCC(C(C)CS)CC1S (stereo not drawn)
inactive: [2] | [12] | [19] | [18] | [8] | [10] | [16] | [11]
active: [4] 15.4 µM | [5] 38.9 µM
